From PubChem BioAssay (NCATS) come the findings set out here.

Inconclusive results are not listed. Unmarked numbers belong to inactive results. Activity calls are given as the source filed them. Calls come from the whole dose curve; as a rule, active = well fitted cell-killing curve with a large enough effect; inconclusive = small, poorly fitted or top-dose-only effect, or effect the other way; inactive = no such curve, though single readings can be large or run the other way.

Assay [1] in a line: Viability qHTS for spleen associated tyrosine kinase inhibitor (SYKi) naive MV4-11 cells (AID 1963823). Note: nearly all actives have a fitted effect of over 40% in size. In outline:
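In this viability screen, compounds acted on SYK inhibitor naive MV4-11 cells for three days (72 hr, 37 C). Remaining viable cells were measured by CellTiter-Glo luminescence following a 10 min room-temperature development.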

Assay [2] can be described thus: Viability qHTS for spleen associated tyrosine kinase inhibitor (SYKi) drug resistant MV4-11 cells (AID 1963824). Note: nearly all actives have a fitted effect of over 35% in size. In outline: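 SYK-inhibitor-resistant MV4-11 AML cells were seeded at 500 per well onto compound and cultured 72 hours (37 °C, 5% CO2). CellTiter-Glo was then added, and after 10 min at room temperature, luminescence gave viability.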
(Quantitative high-throughput screening tests each substance at several concentrations.)
Potency is the fitted concentration of half-maximal effect.

As to `OC[C@H]1O[C@@H](Oc2ccccc2)[C@H](O)[C@@H](O)[C@@H]1O`, the Potency result in assay [1] and in assay [2] was “inactive” in each case.
Take `NCc1ccc(Nc2ncc(F)c(Nc3ccccc3)n2)cc1`: the Potency is 0.651 µM (active) in assay [1] and 1.46 µM (active) in assay [2].
On to `CC(C)(C)c1cc(Br)cc([C@H](CC(=O)O)NC(=O)CNC(=O)c2cc(O)cc(NC3=NCC(O)CN3)c2)c1` (stereo partly specified), for which the Potency result in assay [1] and in assay [2] was “inactive” in each case.
Consider `Cc1nc(N2CCN(C(=O)c3ccco3)CC2)c2c3c(sc2n1)CCCC3`, for which the Potency in assay [1] is 9.2 µM (active); in assay [2], 14.6 µM (active).
Take `CC1=C2C(=O)C=C(CO[C@@H]3O[C@H](CO)[C@@H](O)[C@H](O)[C@H]3O)[C@@H]2[C@H]2OC(=O)[C@H](C)[C@@H]2CC1`: the Potency result in assay [1] and in assay [2] was “inactive” throughout.
On to `CCCN(CCC)C(=O)C(CCC(=O)OCCCN1CCN(CCOC(=O)Cc2c(C)n(C(=O)c3ccc(Cl)cc3)c3ccc(OC)cc23)CC1)NC(=O)c1ccccc1` (stereo unspecified), for which the Potency in assay [1] was 23.1 µM (active); in assay [2], 20.6 µM (active).
`C=C1CC[C@@H]2[C@](C)(CO)[C@H](O)CC[C@@]2(C)[C@@H]1C/C=C1/C(=O)OC[C@@H]1O`: the Potency is 4.53 µM (active) in assay [1] and 3.21 µM (active) in assay [2].
The matching figures for `COc1cc(/C=C/C(=O)OC2CC(C)=C(C(=O)O)/C2=C/CO[C@@H]2O[C@H](CO)[C@@H](O)[C@H](O)[C@H]2O)ccc1O` (stereo partly specified): “inactive” and “inactive”.
In the same order, the values of `COc1c(C)c(C(=O)c2ccc(N)c(C(=O)O)c2)n2ccccc12` are “inactive” and “inactive”.
The matching figures for `CC12CCC(OC3OC(CO)C(O)C(OC4OC(CO)C(O)C(O)C4O)C3O)CC1CCC1C2CCC2(C)/C(=C3/COC(=O)C3)CCC12O` (stereo unspecified): “inactive” and “inactive”.
Turning to `C[C@@H]1C[C@@H](O)[C@@]23CO[C@@H](O)[C@@H]2CCC[C@@H]3[C@@]12C[C@@H](c1ccoc1)OC2=O`, the Potency entry in assay [1] and in assay [2] was “inactive” in each case.
As to `CCCCCCOC(=O)NC(=N)c1ccc(NCc2nc3cc(C(=O)N(CCC(=O)OCC)c4ccccn4)ccc3n2C)cc1`, the results for the Potency in assay [1] and in assay [2] were 2.35 µM (active) and 1.48 µM (active), respectively.
In the same order, the values of `Cc1cc(C)cc(C(=O)NOCCCCCC(=O)NO)c1` are 0.92 µM (active) and 0.58 µM (active).
Consider `C=CC(=O)N1CCN(C(=O)CNc2cc(-c3ccccc3Cl)c(Cl)cc2OC)CC1`, for which the Potency in assay [1] is 10.3 µM (active); in assay [2], 11.6 µM (active).
In the same order, the values of `O=C1C[C@@H](c2ccc(O)cc2)Oc2cc(O)ccc21` are 11.6 µM (active) and 14.6 µM (active).
Regarding `CC(C)(CC(=O)N1CCCC1)NCC(=O)N1C[C@@H](F)C[C@H]1C#N`, the Potency entry in assay [1] and in assay [2] was “inactive” in each case.
Take `CCCCNc1ncc2c(-c3ccc(S(=O)(=O)N4CCOCC4)cc3)nn(C3CCC(O)CC3)c2n1` (stereo unspecified): the Potency in assay [1] was 0.0184 µM (active); in assay [2] it was 0.0291 µM (active).
In the same order, the values of `COC(=O)C1=CO[C@@H](O[C@@H]2O[C@H](CO)[C@@H](O)[C@H](O)[C@H]2O)[C@@H]2[C@@H](C)[C@@H](O)C[C@H]12` are “inactive” and “inactive”.
In the same order, the values of `CC/C(=C(\c1ccc(O)cc1)c1ccc(OCCNC)cc1)c1ccccc1` are “inactive” and “inactive”.
Regarding `OC[C@@]1(O)CO[C@H](OC[C@H]2O[C@@H](OC(CCCCc3ccc(O)cc3)CCc3ccc(O)cc3)[C@H](O[C@H]3OC[C@](O)(CO)[C@H]3O)[C@@H](O)[C@@H]2O)[C@@H]1O` (stereo partly specified), the Potency result in assay [1] and in assay [2] was “inactive” each time.
On to `NC(=O)c1cnc2[nH]ccc2c1NC1C2CC3C[C@H]1CC(O)(C3)C2` (stereo partly specified), for which the Potency in assay [1] was 0.105 µM (active); in assay [2] it was 0.468 µM (active).
With `O=C(Nc1ccn(Cc2c(F)cccc2C(F)(F)F)n1)c1c(F)cccc1F`, the viability (% of control) in assay [1] was 72.8% [at 9.25 µM]. Besides, in assay [2], the viability, % of control is 91.5% [at 9.25 µM].
In the case of `Nc1ncnc2c1ncn2CCNCCCCCO`, the Potency result in assay [1] and in assay [2] was “inactive” each time.
Regarding `Cc1nc2cc(-c3cc(F)cc(C#N)c3)ccc2s1`, the Potency entry in assay [1] and in assay [2] was “inactive” in each case.
Take `O=C(Nc1ccccc1-c1cn2c(CN3CCNCC3)csc2n1)c1ccc2ccccc2n1`: the Potency was 10.3 µM (active) in assay [1] and 20.6 µM (active) in assay [2].
`C=C1CCC[C@]2(C)CC[C@@](O)(C(=C)C(=O)O)C[C@@H]12`: the Potency result in assay [1] and in assay [2] was “inactive” each time.
For `C[C@@H]1O[C@@H](O[C@H]2[C@H](OC(=O)[C@]34CCC(C)(C)C[C@H]3C3=CCC5[C@@]6(C)C[C@@H](O)[C@@H](O[C@@H]7O[C@H](CO)[C@@H](O)[C@H](O)[C@H]7O)[C@@](C)(CO)C6[C@H](O)C[C@@]5(C)[C@]3(C)CC4)OC[C@H](O)[C@@H]2O)[C@H](O)[C@H](O[C@@H]2OC[C@](O)(CO)[C@H]2O)[C@H]1O[C@@H]1OC[C@@H](O)[C@H](O[C@H]2O[C@H](C)[C@@H](O)[C@H](O)[C@@H]2O)[C@H]1O` (stereo partly specified), the viability (% of control) in assay [1] was 80.1% [at 9.25 µM]. The viability, % of control in assay [2] was 86.5% [at 9.25 µM].
For `COC(=O)c1cc(CN2CCN(C(=N)N)CC2)cc(C(=O)N2CCN(C(=O)c3ccc(C(=N)N)cc3)CC2)c1`, the Potency result in assay [1] and in assay [2] was “inactive” in each case.
